tim10-1 inh: growth inhibitors of tim10-1 mutant yeast; inhibition, % at 20 µM; AID 463190; 330,000 tested, 2.2% active; S. cerevisiae tim10-1 ts strain growth, BacTiter-Glo, 24 h;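 active = inhibition of at least 40%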;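 also: mutant grown at 25 °C; 0% = DMSO wells with yeast and 100% = wells holding no yeast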
TIM10 inh: TIM10 yeast growth inhibition. S. cerevisiae TIM10 strain growth, BacTiter-Glo luminescence, 24 h. inhibition, % at 10 µM. 330,000 tested, 1.4% active. AID 463195;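 active = inhibition of 40% or more at the single tested concentration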;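 also: wild-type TIM10 isogenic control strain grown at permissive 25 °C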
PfHsp90 yeast 2: reduces growth (ATP signal) of yeast expressing P. falciparum Hsp90; S. cerevisiae expressing PfHsp90, BacTiter-Glo ATP, 48 h; yeast lacking PDR1 and PDR3 efflux regulators; inhibition, % at 9.4 µM; 310,000 tested, 0.32% active; AID 504621;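 active = every replicate shows inhibition above about 80%, whatever the replicate mean, limit read from the data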;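 also: 0% = DMSO neutral controls and 100% = 20 µM radicicol positive controls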
SKKanGAS inh: inhibitors of SKKanGAS S. pyogenes growth in kanamycin (SK-promoter or general growth effect). BacTiter-Glo, 6 h. inhibition, % at 7.5 µM. 300,000 tested, 1.3% active;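 active = mean replicate score, as percent of positive control median, at least 50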;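 also: strain carries kanamycin resistance gene driven by streptokinase promoter and grows in 40 µg/ml kanamycin; loss of luminescence reflects streptokinase promoter inhibition or plain growth inhibition; 0% = median of DMSO wells and 100% = positive control at its reference dose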
tim23-1 inh: growth inhibitors of tim23-1 mutant yeast | S. cerevisiae tim23-1 growth, BacTiter-Glo luminescence, 24 h | inhibition, % at 20 µM | 330,000 tested, 1.3% active;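 active = growth inhibition of the mutant yeast at or above 50%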;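 also: temperature-sensitive mutant grown at 25 °C; plate controls were DMSO-treated mutant yeast for no effect and medium wells lacking yeast for full effect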
tim10-1 conf: tim10-1 yeast growth inhibition, confirmed; shares compounds with tim10-1 inh; S. cerevisiae tim10-1 ts strain growth, BacTiter-Glo, 24 h; inhibition, % at 20 µM; 7,400 tested, 56% active;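 active = inhibition of yeast growth at or above a set limit in either of two repeat tests at 20 µM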;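 also: tim10-1 mutant grown at permissive 25 °C to find synthetic lethal compounds; 0% = DMSO yeast wells and 100% = medium wells without yeast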
TIM10 conf: TIM10 yeast growth inhibition, confirmed; S. cerevisiae tim10 strain growth, BacTiter-Glo luminescence, 24 h; 4,600 tested, 63% active; shares compounds with TIM10 inh; inhibition, % at 10 µM;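 active = inhibition of yeast growth at or above a set limit in either of two replicates at 10 µM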;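 also: this counterscreen used the strain with wild-type TIM10; 0% = yeast with DMSO and 100% = medium wells lacking yeast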
tim23-1 conf: tim23-1 yeast growth inhibition, confirmed; shares compounds with tim23-1 inh; S. cerevisiae tim23-1 growth, BacTiter-Glo luminescence, 24 h; inhibition, % at 20 µM; 4,400 tested, 83% active; AID 463218;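 active = inhibition above about 39% in either of two replicate wells at 20 µM, limit read from the data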;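 also: temperature-sensitive tim23-1 mutant grown at 25 °C; 0% = DMSO wells with yeast and 100% = medium wells without yeast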
Numbers without * were called inactive. Hits are enriched below; roughly 4.4% of the tested compounds scored in any of these assays.

For Cc1ccc(-c2ccc(/C=C/C(=O)c3ccccc3)o2)cc1 the results were tim10-1 inh 62*, TIM10 inh 67*, PfHsp90 yeast 2 8, SKKanGAS inh -6, tim23-1 inh 62*, tim10-1 conf 69*, TIM10 conf 67* and tim23-1 conf 78*.
`N#C/C(=C\c1cc(Cl)cc(Cl)c1O)C(=O)NC1CCCCC1` gave tim10-1 inh 49*, TIM10 inh 38, PfHsp90 yeast 2 -21, SKKanGAS inh 6, tim23-1 inh 54*, tim10-1 conf 29 and tim23-1 conf 58*.
Screening O=C(CCn1cccn1)Nc1ccc2c(c1)OCCO2 returned tim10-1 inh -8, TIM10 inh -2, PfHsp90 yeast 2 -2, SKKanGAS inh 12 and tim23-1 inh -7.
Screening O=C(COC(=O)c1ccc([N+](=O)[O-])s1)NC(c1ccccc1)c1ccccc1 returned tim10-1 inh 20, TIM10 inh 7, PfHsp90 yeast 2 -28, SKKanGAS inh 22 and tim23-1 inh 4.
`CC(=O)Nc1ccc(S(=O)(=O)N2CCN(c3cc(C)ccc3C)CC2)cc1` gave tim10-1 inh 60*, TIM10 inh 35, PfHsp90 yeast 2 2, SKKanGAS inh -6, tim23-1 inh 54*, tim10-1 conf 49* and tim23-1 conf 47*.
Screening COCCN(C(=O)C1=COCCO1)c1c(N)n(Cc2ccccc2)c(=O)[nH]c1=O returned tim10-1 inh 1, TIM10 inh 5, PfHsp90 yeast 2 -10, SKKanGAS inh -1 and tim23-1 inh 8.
`Cc1ccc(/C(N)=N/OC(=O)c2ccc(F)cc2)cc1` gave tim10-1 inh 59*, TIM10 inh 67*, PfHsp90 yeast 2 14, SKKanGAS inh -3, tim23-1 inh 68*, tim10-1 conf 55*, TIM10 conf 69* and tim23-1 conf 65*.
COc1cccc(CNC(=O)C2CCN(S(=O)(=O)c3ccc4c(c3)CC(C)N4C(=O)C3CC3)CC2)c1 (stereo not drawn) was read as tim10-1 inh 11, TIM10 inh 8, PfHsp90 yeast 2 -9, SKKanGAS inh 1 and tim23-1 inh 16.
Nc1ccc2oc(-c3cc(Br)ccc3Cl)nc2c1 was read as tim10-1 inh 54*, TIM10 inh 41*, PfHsp90 yeast 2 -3, SKKanGAS inh -7, tim23-1 inh 59*, tim10-1 conf 41*, TIM10 conf 36* and tim23-1 conf 55*.
CCOC(=O)C1CSc2[nH]c(=O)sc2C1c1ccccc1 (stereo not drawn) was read as tim10-1 inh 40, TIM10 inh 21, PfHsp90 yeast 2 -7, SKKanGAS inh 2, tim23-1 inh 37 and tim10-1 conf 16.
CC(C)(C)C(=O)Nc1ccc(C(=O)COC(=O)C2=COCCO2)cc1 was read as tim10-1 inh -6, TIM10 inh 4 and tim23-1 inh 14.
For CNc1nc(N)c([N+](=O)[O-])c(Nc2cccc(F)c2)n1 the results were tim10-1 inh 52*, TIM10 inh 67*, PfHsp90 yeast 2 12, SKKanGAS inh -4, tim23-1 inh 80*, tim10-1 conf 48*, TIM10 conf 79* and tim23-1 conf 79*.
O=c1oc(-c2ccccc2Br)nc2ccccc12 was read as tim10-1 inh 49*, TIM10 inh 30, PfHsp90 yeast 2 9, SKKanGAS inh -1, tim23-1 inh 59*, tim10-1 conf 40* and tim23-1 conf 71*.
CCOc1cc(N2CCOCC2)c(OCC)cc1NC(=O)C(NC(=O)c1c(F)cccc1F)C(C)C (stereo not drawn) was read as PfHsp90 yeast 2 8.
For O=[N+]([O-])c1ccc(Cl)cc1P(=O)(O)c1cc(Cl)ccc1[N+](=O)[O-] the results were PfHsp90 yeast 2 35.
For CC1Cc2ccccc2N1C(=O)CN1CCC(n2nnc3cc(C(F)(F)F)ccc32)CC1 (stereo not drawn) the results were tim10-1 inh 41*, TIM10 inh 29, PfHsp90 yeast 2 -22, SKKanGAS inh 3, tim23-1 inh 50*, tim10-1 conf 38* and tim23-1 conf 42*.
Cc1ccc(C)c(NC(=S)N/N=C2/CCCCc3ccccc32)c1 was read as tim10-1 inh 54*, TIM10 inh 45*, PfHsp90 yeast 2 -35, SKKanGAS inh 55*, tim23-1 inh 57*, tim10-1 conf 35*, TIM10 conf -1 and tim23-1 conf 44*.
Screening COc1ccc(-c2nc(C)ncc2N=Nc2ccccc2)cc1 returned tim10-1 inh 26, TIM10 inh -3, PfHsp90 yeast 2 -18, SKKanGAS inh -12 and tim23-1 inh 29.
`COc1ccc(S(=O)(=O)CC(=O)c2cc3cccc(C)c3oc2=O)cc1` gave tim10-1 inh 53*, TIM10 inh -4, PfHsp90 yeast 2 8, SKKanGAS inh 11, tim23-1 inh 65*, tim10-1 conf -18 and tim23-1 conf 57*.
Screening C/C(=N\NC(=S)Nc1c(C)cccc1C)c1ccc(O)cc1 returned tim10-1 inh 12, TIM10 inh -10, PfHsp90 yeast 2 20, SKKanGAS inh 14 and tim23-1 inh 27.
For Nc1c(-c2ccccc2)cnn1-c1ccccc1 the results were tim10-1 inh -21, TIM10 inh -25, PfHsp90 yeast 2 10, SKKanGAS inh 3 and tim23-1 inh 9.
`CC(C)(C)NC(=O)C(c1ccc(-c2ccccc2)cc1)N(C[C@H]1CC[C@@H]([C@@H]2CC[C@H](CO)O2)O1)C(=O)c1ccc(C(C)(C)C)cc1` (stereo partly drawn) gave tim10-1 inh 26, TIM10 inh 10, PfHsp90 yeast 2 -11 and tim23-1 inh 44.
For CCN(CC)c1ccc(/C=N/NC(=S)NCc2ccco2)cc1 the results were tim10-1 inh 42*, TIM10 inh 46*, PfHsp90 yeast 2 -4, SKKanGAS inh -13, tim23-1 inh 51*, tim10-1 conf 34*, TIM10 conf -4 and tim23-1 conf 40*.
COc1ccc(N(CC(=O)NCc2ccccc2OC)S(=O)(=O)c2ccccc2)cc1 was read as tim10-1 inh 28, TIM10 inh 10, PfHsp90 yeast 2 14, SKKanGAS inh 2 and tim23-1 inh 32.
`Cc1cc(C)c(C(=O)CC(=O)c2ccccc2Cl)c(O)c1` gave tim10-1 inh 48*, TIM10 inh 39, PfHsp90 yeast 2 -6, SKKanGAS inh 83*, tim23-1 inh 65*, tim10-1 conf 36* and tim23-1 conf 76*.
